Measurements published in PubChem BioAssay AID1159580 (chemical genetic matrix, 2015).
Out of some 5,500 compounds screened, about 2,000 (36%) were called active. Another 18% or so got no clear call; they are omitted. No stated cut-off is given here; in the data, active means normalized growth mostly below about 0.91 (no sharp cut-off); inconclusive means no clear call, values can overlap the other calls; inactive means mostly above about 0.92. The list shows a part of the results.

Assay: chemical genetic growth profiling, strain panel (AID 1159580);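 further: tested at 20 µM; growth read once vehicle control cultures reached saturation at 30 °C; 1 = growth at the plate median or of vehicle wells; lower values mean less growth of the strain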
Conditions: growth OD

Measured: normalized growth

COc1cc2cc[n+]3cc4c(OC)c(OC)ccc4cc3c2cc1OC
inactive: S. cerevisiae deletion strains, locus YJR075W, strain HOC1, hits give low values 0.979 | S. cerevisiae deletion strains, locus YKL009W, strain mrt4, hits give low values 0.965 | S. cerevisiae deletion strains, locus YKL068W, hits give low values 0.963 | S. cerevisiae deletion strains, locus YKL085W, strain MDH1 (second series), hits give low values 0.992 | S. cerevisiae deletion strains, locus YKL085W, strain MDH1, hits give low values 0.992 | S. cerevisiae deletion strains, locus YKL160W, strain elf1, hits give low values 0.976 | S. cerevisiae deletion strains, locus YKL190W, strain CNB1, hits give low values 0.982 | S. cerevisiae deletion strains, locus YKR001C, strain vps1, hits give low values 0.99 | S. cerevisiae deletion strains, locus YKR026C, strain gcn3, hits give low values 0.985 | S. cerevisiae deletion strains, locus YKR091W, strain srl3, hits give low values 0.976 | S. cerevisiae deletion strains, locus YLL001W, strain dnm1, hits give low values 0.965 | S. cerevisiae deletion strains, locus YLL026W, hits give low values 0.97 | S. cerevisiae deletion strains, locus YLL041C, strain sdh2, hits give low values 0.99 | S. cerevisiae deletion strains, locus YLR027C, strain aat2, hits give low values 0.962 | S. cerevisiae deletion strains, locus YLR039C, strain RIC1, hits give low values 0.938 | S. cerevisiae deletion strains, locus YLR058C, strain SHM2, hits give low values 0.985 | S. cerevisiae deletion strains, locus YLR102C, strain apc9, hits give low values 0.959 | S. cerevisiae deletion strains, locus YLR113W, strain HOG1, hits give low values 1.02 | S. cerevisiae deletion strains, locus YLR221C, strain rsa3, hits give low values 0.968 | S. cerevisiae deletion strains, locus YLR258W, strain gsy2, hits give low values 0.993 | S. cerevisiae deletion strains, locus YLR262C, strain YPT6 (second series), hits give low values 1.01 | S. cerevisiae deletion strains, locus YLR262C, strain YPT6, hits give low values 0.926 | S. cerevisiae deletion strains, locus YLR268W, strain sec22, hits give low values 1 | S. cerevisiae deletion strains, locus YLR320W, strain mms22, hits give low values 0.979 | S. cerevisiae deletion strains, locus YLR330W, strain CHS5, hits give low values 0.977 | S. cerevisiae deletion strains, locus YLR342W, strain FKS1 (second series), hits give low values 0.96 | S. cerevisiae deletion strains, locus YLR342W, strain FKS1, hits give low values 0.981 | S. cerevisiae deletion strains, locus YLR357W, strain rsc2, hits give low values 0.95 | S. cerevisiae deletion strains, locus YLR370C, strain arc18, hits give low values 0.981 | S. cerevisiae deletion strains, locus YLR371W, strain rom2, hits give low values 0.952 | S. cerevisiae deletion strains, locus YLR384C, strain iki3, hits give low values 0.977 | S. cerevisiae deletion strains, locus YLR418C, strain cdc73, hits give low values 1 | S. cerevisiae deletion strains, locus YML016C, strain PPZ1, hits give low values 0.985 | S. cerevisiae deletion strains, locus YML032C, strain rad52, hits give low values 0.955 | S. cerevisiae deletion strains, locus YML120C, strain ndi1, hits give low values 0.978 | S. cerevisiae deletion strains, locus YML124C, strain tub3, hits give low values 0.985 | S. cerevisiae deletion strains, locus YMR058W, strain fet3, hits give low values 0.973 | S. cerevisiae deletion strains, locus YMR078C, strain ctf18, hits give low values 0.986 | S. cerevisiae deletion strains, locus YMR125W, strain sto1, hits give low values 0.938 | S. cerevisiae deletion strains, locus YMR129W, hits give low values 0.987 | S. cerevisiae deletion strains, locus YMR205C, strain PFK2, hits give low values 0.961 | S. cerevisiae deletion strains, locus YMR223W, strain ubp8, hits give low values 0.97 | S. cerevisiae deletion strains, locus YMR231W, strain pep5, hits give low values 0.988 | S. cerevisiae deletion strains, locus YMR263W, strain SAP30, hits give low values 0.988 | S. cerevisiae deletion strains, locus YMR307W, strain GAS1, hits give low values 1.1 | S. cerevisiae deletion strains, locus YNL067W, strain RPL9B, hits give low values 0.982 | S. cerevisiae deletion strains, locus YNL071W, strain lat1, hits give low values 0.988 | S. cerevisiae deletion strains, locus YNL128W, strain TEP1, hits give low values 0.995 | S. cerevisiae deletion strains, locus YNL153C, strain GIM3, hits give low values 0.999 | S. cerevisiae deletion strains, locus YNL183C, strain NPR1, hits give low values 0.95 | S. cerevisiae deletion strains, locus YNL209W, strain ssb2, hits give low values 0.982 | S. cerevisiae deletion strains, locus YNL233W, strain BNI4, hits give low values 1 | S. cerevisiae deletion strains, locus YNL248C, strain rpa49, hits give low values 0.968 | S. cerevisiae deletion strains, locus YNL250W, strain rad50, hits give low values 0.968 | S. cerevisiae deletion strains, locus YNL271C, strain bni1, hits give low values 0.975 | S. cerevisiae deletion strains, locus YNL298W, strain CLA4, hits give low values 0.984 | S. cerevisiae deletion strains, locus YNL307C, strain MCK1, hits give low values 0.985 | S. cerevisiae deletion strains, locus YNL322C, strain KRE1 (second series), hits give low values 0.959 | S. cerevisiae deletion strains, locus YNL322C, strain KRE1, hits give low values 0.98 | S. cerevisiae deletion strains, locus YNR049C, strain mso1, hits give low values 0.972 | S. cerevisiae deletion strains, locus YNR052C, strain pop2, hits give low values 0.98 | S. cerevisiae deletion strains, locus YOL006C, strain TOP1, hits give low values 1.02 | S. cerevisiae deletion strains, locus YOL012C, strain htz1 0.901 | S. cerevisiae deletion strains, locus YOL147C, strain pex11, hits give low values 0.988 | S. cerevisiae deletion strains, locus YOR001W, strain rrp6, hits give low values 0.987 | S. cerevisiae deletion strains, locus YOR061W, strain CKA2, hits give low values 0.98 | S. cerevisiae deletion strains, locus YOR069W, strain VPS5, hits give low values 0.993 | S. cerevisiae deletion strains, locus YOR070C, strain gyp1, hits give low values 0.984 | S. cerevisiae deletion strains, locus YOR080W, strain dia2, hits give low values 0.965 | S. cerevisiae deletion strains, locus YOR083W, strain WHI5, hits give low values 0.964 | S. cerevisiae deletion strains, locus YOR106W, strain vam3, hits give low values 0.998 | S. cerevisiae deletion strains, locus YOR136W, strain idh2, hits give low values 0.986 | S. cerevisiae deletion strains, locus YOR144C, strain elg1, hits give low values 0.983 | S. cerevisiae deletion strains, locus YOR184W, strain ser1, hits give low values 0.933 | S. cerevisiae deletion strains, locus YOR231W, strain MKK1, hits give low values 1.03 | S. cerevisiae deletion strains, locus YOR265W, strain rbl2, hits give low values 0.989 | S. cerevisiae deletion strains, locus YOR270C, strain vph1, hits give low values 0.937 | S. cerevisiae deletion strains, locus YOR290C, strain snf2, hits give low values 0.946 | S. cerevisiae deletion strains, locus YOR316C, strain cot1, hits give low values 0.988 | S. cerevisiae deletion strains, locus YPL051W, strain arl3, hits give low values 0.997 | S. cerevisiae deletion strains, locus YPL055C, strain LGE1, hits give low values 0.984 | S. cerevisiae deletion strains, locus YPL078C, strain atp4, hits give low values 0.986 | S. cerevisiae deletion strains, locus YPL106C, strain sse1, hits give low values 0.953 | S. cerevisiae deletion strains, locus YPL240C, strain hsp82, hits give low values 0.982 | S. cerevisiae deletion strains, locus YPL256C, strain CLN2, hits give low values 1.03 | S. cerevisiae deletion strains, locus YPR119W, strain clb2, hits give low values 0.979 | S. cerevisiae deletion strains, locus YPR141C, strain kar3, hits give low values 0.988 | S. cerevisiae deletion strains, locus YPR163C, strain tif3, hits give low values 0.988 | S. cerevisiae deletion strains, locus YPR167C, strain met16, hits give low values 0.984 | S. cerevisiae deletion strains, strain wtn01, hits give low values 0.971 | S. cerevisiae strains, strain wild type, hits give low values 0.985
